Measurements: PubChem BioAssay (NCI)
About 83,000 compounds went through this panel and 20% of them were active in at least one assay; those are over-represented in the sample as a whole.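 Negative percent growth values reflect cell death: -40 means 40% of the cells present at the start died, and -100 means all died.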 Values without a mark were called inactive. Calls of active or inactive are those of the source. How the source made its calls: active means growth percent below 10; inactive means the rest.

test system: NCI-H23 lung; test: NCI-60 one-dose screen, 48 h (100 = growth as untreated, 0 = no growth, -100 = all killed); conditions: 10 µM unless noted

SMILES	growth
COc1cccc2cc(-c3nc(C4CCC(C(=O)O)CC4)n4ncnc(N)c34)[nH]c12 (stereo not given)	7.94% (active)
CNC(=O)c1cc(Oc2ccc3nc(NC(=O)Nc4ccc(Cl)c(C(F)(F)F)c4)sc3c2)ccn1	16.5%
C[C@@H](Oc1cc(-n2cnc3ccc(CN4CCN(C)CC4)cc32)sc1C(N)=O)c1ccccc1C(F)(F)F	32.9%
Oc1ccc(C(c2ccc(O)cc2)C(Cl)(Cl)Cl)cc1	99.8%
C[C@H](NC(=O)c1c(N)nn2cccnc12)c1cc2cccc(C#Cc3cnn(C)c3)c2c(=O)n1-c1ccccc1	40.9%
COc1cc(CCc2cc(NC(=O)c3ccc(N4C[C@@H](C)N[C@@H](C)C4)cc3)n[nH]2)cc(OC)c1	40.1%
CNC(=O)CN1CCC(Oc2cc3c(Nc4cccc(Cl)c4F)ncnc3cc2OC)CC1	79.7%
Cc1oc2c(C(=O)N/N=C\c3ccc(O)cc3O)c[nH]c2c1C	40.7%
CCCCCc1ccc(C)cc1OC(=O)CCl	113%
COc1cc2ncnc(Oc3cccc(NC(=O)Nc4cc(C(C)(C)C(F)(F)F)on4)c3)c2cc1OC	19.4%
COc1cc(Nc2ncc3c(n2)-c2ccc(Cl)cc2C(c2c(F)cccc2OC)=NC3)ccc1C(=O)O	77.6%
CC[C@H](Nc1ncnc2nc[nH]c12)c1nc2cccc(F)c2c(=O)n1-c1ccccc1	93%
CN1CCN(CCOc2cc(OC3CCOCC3)c3c(Nc4c(Cl)ccc5c4OCO5)ncnc3c2)CC1	81.4%
Nc1nc(Nc2ccccc2)c(C=Nc2ccccc2)c(=O)[nH]1	88.5%
CNC(=O)c1cc(Oc2cccc3nc(Nc4ccc(Oc5ccccc5)cc4)ccc23)ccn1	78%
CN1CC[C@@H](c2c(O)cc(O)c3c(=O)cc(-c4ccccc4Cl)oc23)[C@@H]1CO	-26.5% (active)
Cc1[nH]n(C(N)=S)c(=O)c1N=Nc1ccc(S(=O)(=O)Nc2ccncn2)cc1	102%
COCCN1CCN(Cc2ccc(-c3n[nH]c4c3C(=O)c3c(NC(=O)NN5CCOCC5)cccc3-4)cc2)CC1	-33.7% (active)

SMILES	growth
CN(c1ncccc1CNc1nc(Nc2ccc3c(c2)CC(=O)N3)ncc1C(F)(F)F)S(C)(=O)=O	-18.1% (active)
COc1cc(N2CCC(N3CCN(C)CC3)CC2)ccc1Nc1ncnc(Nc2ccccc2S(=O)(=O)C(C)C)n1	102%
O=C(COc1ccc(/C=C2\Cc3ccc(Cl)cc3C2=O)cc1)Nc1nccs1	88.9%
O=C(c1ccc(/C=C/c2n[nH]c3ccccc23)cc1)N1CCNCC1	24.8%
O=C(O)C1(Cc2cccc(Nc3nccs3)n2)CCC(Oc2cccc(Cl)c2F)CC1 (stereo not given)	66%
Cc1cc(O)cc(-c2c(-c3ccnc(-c4cccnc4)c3)cnn2C)c1	93.6%
Cc1c(CN2CCN(C(=O)[C@H](C)O)CC2)sc2c(N3CCOCC3)nc(-c3cnc(N)nc3)nc12	6.62% (active)
CN1CCN(c2ccc(C(=O)Nc3n[nH]c4ccc(Cc5cc(F)cc(F)c5)cc34)c(NC3CCOCC3)c2)CC1	11%
C#Cc1cccc(Nc2ncnc3cc(OCCOC)c(OCCOC)cc23)c1	74.9%
COc1ccc(Nc2ncccc2NC(=O)c2cn(Cc3cccc(Oc4ccccc4)c3)nn2)cc1	91.8%
O=C1NC(=O)[C@@H](c2cn3c4c(cccc24)CCC3)[C@@H]1c1c[nH]c2ccccc12	32.5%
Cc1cc(-c2cc(O)ccc2Cl)cc2nnc(Nc3ccc(OCCN4CCCC4)cc3)nc12	-63.2% (active)
C=CCN(/C=C1/C(=O)O[C@H](COC)[C@@]2(C)C1=C(O)C(=O)C1=C2[C@H](OC(C)=O)C[C@]2(C)C(=O)CC[C@@H]12)CC=C	36.7%
CNC(=O)c1nn(C)c2c1C(C)(C)Cc1cnc(Nc3ccc(N4CCN(C)CC4)cc3)nc1-2	2.37% (active)
CC(C)Nc1cc(-c2c[nH]c(C(=O)N[C@H](CO)c3cccc(Cl)c3)c2)c(Cl)cn1	19.9%
COc1ccc(Cc2cc(-c3ccccc3C)n[nH]c2=O)cc1	98.6%
CC(C)[C@@H]1CC[C@@H]2[C@@H]1[C@H](OC(=O)/C=C/c1ccccc1)[C@]1(C(C)C)C[C@@H](OC(=O)CO)[C@@]2(C)O1	83.1%
